Reference: PubChem BioAssay
The source made the active and inactive calls.

Columns and labels:
[1] = tested on: PRMT1 (protein arginine N-methyltransferase 1); assay: PRMT1 binders on small-molecule microarrays, primary screen, biochemical, small-molecule microarray, 635 nm fluorescence (AID 1088); conditions: small-molecule microarray binding, higher = more signal;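 also: binding of Prmt1 protein to compounds spotted on small-molecule microarray slides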
[2] = yeast growth modulation, basal conditions, primary screen, YJM789 clinical isolate, OD600, 24 h (AID 1089);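 also: growth of clinical yeast isolate S. cerevisiae YJM 789 seeded 1000 cells per well; test concentration not given here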; conditions: S. cerevisiae YJM789 growth, higher = more signal, called active from +8 up or from −8 down
[3] = fission yeast growth modulation, primary screen, strain 972, OD600, 24 h, no modulator (AID 1090);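 also: basal condition with compound alone and no growth modifier present; test concentration not given here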; conditions: S. pombe 972 growth, higher = more signal, called active from +8 up or from −8 down
[4] = S. cerevisiae growth modulation with rapamycin, primary screen, strain BY4716, OD600, 96 h (AID 1091); conditions: higher = more signal, called active from +8 up or from −8 down; also: test concentration not given here
[5] = biological target: Torsin-1A-interacting protein 2 (Homo sapiens) (UniProt Q8NFQ8); assay: LULL1 binders on small-molecule microarray, primary screen, cell lysate, human LULL1 lysate, 635/667 nm fluorescence (AID 1092); conditions: hLULL1 lysate binding, 635 nm fluorescence, higher = more signal;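 also: probe is lysate of COS7 cells overexpressing human LULL1; score merges per-feature 667 nm fluorescence with signal-to-noise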
Chain of Torsin-1A-interacting protein 2 (Homo sapiens) (Q8NFQ8 whole entry, looked up): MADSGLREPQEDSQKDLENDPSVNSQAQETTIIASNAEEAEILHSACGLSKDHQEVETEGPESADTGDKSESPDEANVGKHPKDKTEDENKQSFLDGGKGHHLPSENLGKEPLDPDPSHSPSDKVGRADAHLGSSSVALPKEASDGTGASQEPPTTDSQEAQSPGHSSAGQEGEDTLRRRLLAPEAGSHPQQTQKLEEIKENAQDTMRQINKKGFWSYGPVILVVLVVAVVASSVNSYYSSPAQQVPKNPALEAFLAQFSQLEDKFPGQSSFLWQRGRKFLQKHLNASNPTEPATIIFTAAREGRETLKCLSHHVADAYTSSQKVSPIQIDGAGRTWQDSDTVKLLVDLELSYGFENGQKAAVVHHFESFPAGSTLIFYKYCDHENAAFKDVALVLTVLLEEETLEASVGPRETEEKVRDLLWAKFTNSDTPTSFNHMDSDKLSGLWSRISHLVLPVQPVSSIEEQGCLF

[6] = E. coli growth modulation, two-sided OD650, primary screen, E. coli filamentation project, strain DRC41, 24 h (AID 1093); conditions: OD650, 24 h, higher = more signal, called active from +8 up or from −8 down;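 also: MC1000 strain lacking acrAB efflux and sulA so SOS filamentation is blocked; test concentration not given here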
[7] = small-molecule microarray binders of probe aLefty2, primary screen, biochemical, biotinylated probe, 635/667 nm fluorescence (AID 1094); conditions: higher = more signal;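 also: score merges spot fluorescence near 667 nm with spot signal-to-noise ratio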
[8] = tested on: Noggin (protein binding on small-molecule microarray); assay: Noggin binders on small-molecule microarray, primary screen, biochemical, 635/667 nm fluorescence (AID 1095); conditions: 635 nm fluorescence, higher = more signal;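 also: score merges 667 nm feature fluorescence with signal to noise over triplicate slides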
[9] = biological target: Neurogenic locus notch homolog protein 3 (Homo sapiens) (UniProt Q9UM47); assay: NOTCH3 binders on small-molecule microarray, primary screen, biochemical, 635/667 nm fluorescence (AID 1096); conditions: NOTCH3 binding, 635 nm fluorescence, higher = more signal
Chain of Neurogenic locus notch homolog protein 3 (Homo sapiens) (Q9UM47 whole entry, looked up): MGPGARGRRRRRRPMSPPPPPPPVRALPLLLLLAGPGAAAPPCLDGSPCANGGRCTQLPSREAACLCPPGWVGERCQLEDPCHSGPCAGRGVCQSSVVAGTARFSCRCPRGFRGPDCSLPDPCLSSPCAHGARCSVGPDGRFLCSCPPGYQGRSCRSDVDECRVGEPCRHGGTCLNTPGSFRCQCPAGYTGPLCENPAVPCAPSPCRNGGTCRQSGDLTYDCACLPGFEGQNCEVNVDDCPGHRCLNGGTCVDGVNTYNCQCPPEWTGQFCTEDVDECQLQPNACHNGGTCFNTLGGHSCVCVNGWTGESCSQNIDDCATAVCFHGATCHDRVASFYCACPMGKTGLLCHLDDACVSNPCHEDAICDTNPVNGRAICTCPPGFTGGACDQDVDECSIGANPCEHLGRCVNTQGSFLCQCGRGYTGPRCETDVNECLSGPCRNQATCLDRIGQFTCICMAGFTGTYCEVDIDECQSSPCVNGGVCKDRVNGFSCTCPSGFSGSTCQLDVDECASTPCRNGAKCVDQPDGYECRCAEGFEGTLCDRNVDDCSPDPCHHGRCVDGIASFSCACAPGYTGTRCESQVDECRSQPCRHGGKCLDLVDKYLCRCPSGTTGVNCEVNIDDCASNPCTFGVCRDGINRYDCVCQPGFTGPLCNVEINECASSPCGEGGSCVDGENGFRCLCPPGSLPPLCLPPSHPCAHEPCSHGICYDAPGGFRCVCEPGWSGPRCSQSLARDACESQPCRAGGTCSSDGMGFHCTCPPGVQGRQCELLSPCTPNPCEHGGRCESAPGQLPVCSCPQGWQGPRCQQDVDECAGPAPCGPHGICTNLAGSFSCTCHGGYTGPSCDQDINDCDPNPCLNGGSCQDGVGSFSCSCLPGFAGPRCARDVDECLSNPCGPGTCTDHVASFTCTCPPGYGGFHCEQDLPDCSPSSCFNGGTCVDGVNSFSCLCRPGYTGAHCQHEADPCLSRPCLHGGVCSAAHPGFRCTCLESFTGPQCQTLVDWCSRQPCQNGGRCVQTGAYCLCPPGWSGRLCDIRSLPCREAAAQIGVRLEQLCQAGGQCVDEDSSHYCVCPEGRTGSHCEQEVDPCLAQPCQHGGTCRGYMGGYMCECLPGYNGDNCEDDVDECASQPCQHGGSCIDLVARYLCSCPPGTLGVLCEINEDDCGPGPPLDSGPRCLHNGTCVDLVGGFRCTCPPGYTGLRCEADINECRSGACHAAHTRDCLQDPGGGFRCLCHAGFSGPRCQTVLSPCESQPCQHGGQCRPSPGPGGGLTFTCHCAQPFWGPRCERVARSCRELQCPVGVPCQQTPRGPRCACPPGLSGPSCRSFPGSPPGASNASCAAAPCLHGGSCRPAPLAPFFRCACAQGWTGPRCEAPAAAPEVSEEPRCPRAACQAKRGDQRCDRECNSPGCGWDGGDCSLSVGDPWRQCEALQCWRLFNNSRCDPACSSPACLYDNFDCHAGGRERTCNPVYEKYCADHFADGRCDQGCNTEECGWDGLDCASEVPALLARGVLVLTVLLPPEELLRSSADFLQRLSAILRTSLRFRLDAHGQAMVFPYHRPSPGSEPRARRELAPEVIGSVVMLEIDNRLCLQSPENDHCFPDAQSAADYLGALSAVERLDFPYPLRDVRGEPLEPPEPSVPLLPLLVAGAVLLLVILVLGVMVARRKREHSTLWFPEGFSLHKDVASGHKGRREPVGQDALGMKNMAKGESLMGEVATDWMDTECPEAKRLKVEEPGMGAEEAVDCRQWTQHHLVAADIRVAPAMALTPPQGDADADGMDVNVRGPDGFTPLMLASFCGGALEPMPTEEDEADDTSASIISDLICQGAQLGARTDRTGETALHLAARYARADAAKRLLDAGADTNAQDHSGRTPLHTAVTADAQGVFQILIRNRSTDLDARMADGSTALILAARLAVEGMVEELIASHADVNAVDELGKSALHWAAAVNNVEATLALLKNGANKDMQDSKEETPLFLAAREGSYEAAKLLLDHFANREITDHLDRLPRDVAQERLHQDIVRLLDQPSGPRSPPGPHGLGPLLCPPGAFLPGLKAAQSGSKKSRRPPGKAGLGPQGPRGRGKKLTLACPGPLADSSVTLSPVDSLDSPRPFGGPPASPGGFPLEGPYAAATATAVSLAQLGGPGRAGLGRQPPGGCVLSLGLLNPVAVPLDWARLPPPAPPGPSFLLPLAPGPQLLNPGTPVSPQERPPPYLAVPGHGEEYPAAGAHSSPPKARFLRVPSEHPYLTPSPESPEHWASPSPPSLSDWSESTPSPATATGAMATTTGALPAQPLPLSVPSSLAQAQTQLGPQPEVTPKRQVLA

[10] = small-molecule microarray binders of probe aEGFR, primary screen, biochemical, biotinylated probe, 635/667 nm fluorescence (AID 1097); conditions: higher = more signal;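 also: probe is a biotinylated anti-EGFR antibody binding compounds printed on slides; score combines fluorescence near 667 nm and signal to noise of each spot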
[11] = tested on: Plasmodium falciparum Sir2 (PF13_0152, Sir2A); assay: pfSir2 binders on small-molecule microarrays, primary screen, biochemical, small-molecule microarray, 635 nm fluorescence (AID 1098); conditions: small-molecule microarray binding, fluorescence 635 nm; higher = more signal;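 also: score merges spot fluorescence intensity with its signal-to-noise ratio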
[12] = small-molecule microarray binders of probe aDKK1, primary screen, biochemical, biotinylated probe, 635/667 nm fluorescence (AID 1099); conditions: higher = more signal;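 also: score merges 667nm spot fluorescence with signal to noise across triplicate slides; reference of the scale not given here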
[13] = small-molecule microarray binders of probe aCHRDL2, primary screen, biochemical, biotinylated probe, 635/667 nm fluorescence (AID 1100); conditions: higher = more signal
[14] = splicing luciferase reporter signal modulators, primary screen, spliceosome inhibition project, cell-based, HEK293, splice +/- reporter (AID 1101); conditions: luminescence, 24 h, higher = more signal, called active from +8 up or from −8 down;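 also: HEK293 cells carrying a splicing-competent luciferase reporter gene; test concentration not given here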
[15] = biological target: Fibroblast growth factor 10 (Homo sapiens) (UniProt O15520); assay: FGF10 binders on small-molecule microarrays, primary screen, biochemical, small-molecule microarray, 635 nm fluorescence (AID 1102); conditions: FGF10 binding, fluorescence 635 nm, higher = more signal
Chain of Fibroblast growth factor 10 (Homo sapiens) (O15520 whole entry, looked up): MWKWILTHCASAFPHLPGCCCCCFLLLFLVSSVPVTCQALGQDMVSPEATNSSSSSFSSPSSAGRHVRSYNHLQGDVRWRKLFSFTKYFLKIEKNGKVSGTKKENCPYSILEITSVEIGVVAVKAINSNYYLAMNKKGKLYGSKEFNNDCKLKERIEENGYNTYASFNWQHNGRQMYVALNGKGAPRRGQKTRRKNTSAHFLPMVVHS

[16] = tested on: glycogen synthase kinase-3 (GSK3A per assay name; protocol says GSK3B); assay: GSK3 binders on small-molecule microarrays, primary screen, biochemical, small-molecule microarray, 635 nm fluorescence, GSK3A (AID 1103); conditions: small-molecule microarray binding, fluorescence 635 nm; higher = more signal; also: the record names both GSK3A and GSK3B
[17] = biological target: Epidermal growth factor receptor (Homo sapiens) (UniProt P00533); assay: EGFR binders on small-molecule microarrays, primary screen, biochemical, small-molecule microarray, 635 nm fluorescence (AID 1104); conditions: EGFR binding, higher = more signal;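 also: score merges 667 nm emission intensity with spot signal to noise over triplicate slides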
Chain of Epidermal growth factor receptor (Homo sapiens) (P00533 whole entry, looked up): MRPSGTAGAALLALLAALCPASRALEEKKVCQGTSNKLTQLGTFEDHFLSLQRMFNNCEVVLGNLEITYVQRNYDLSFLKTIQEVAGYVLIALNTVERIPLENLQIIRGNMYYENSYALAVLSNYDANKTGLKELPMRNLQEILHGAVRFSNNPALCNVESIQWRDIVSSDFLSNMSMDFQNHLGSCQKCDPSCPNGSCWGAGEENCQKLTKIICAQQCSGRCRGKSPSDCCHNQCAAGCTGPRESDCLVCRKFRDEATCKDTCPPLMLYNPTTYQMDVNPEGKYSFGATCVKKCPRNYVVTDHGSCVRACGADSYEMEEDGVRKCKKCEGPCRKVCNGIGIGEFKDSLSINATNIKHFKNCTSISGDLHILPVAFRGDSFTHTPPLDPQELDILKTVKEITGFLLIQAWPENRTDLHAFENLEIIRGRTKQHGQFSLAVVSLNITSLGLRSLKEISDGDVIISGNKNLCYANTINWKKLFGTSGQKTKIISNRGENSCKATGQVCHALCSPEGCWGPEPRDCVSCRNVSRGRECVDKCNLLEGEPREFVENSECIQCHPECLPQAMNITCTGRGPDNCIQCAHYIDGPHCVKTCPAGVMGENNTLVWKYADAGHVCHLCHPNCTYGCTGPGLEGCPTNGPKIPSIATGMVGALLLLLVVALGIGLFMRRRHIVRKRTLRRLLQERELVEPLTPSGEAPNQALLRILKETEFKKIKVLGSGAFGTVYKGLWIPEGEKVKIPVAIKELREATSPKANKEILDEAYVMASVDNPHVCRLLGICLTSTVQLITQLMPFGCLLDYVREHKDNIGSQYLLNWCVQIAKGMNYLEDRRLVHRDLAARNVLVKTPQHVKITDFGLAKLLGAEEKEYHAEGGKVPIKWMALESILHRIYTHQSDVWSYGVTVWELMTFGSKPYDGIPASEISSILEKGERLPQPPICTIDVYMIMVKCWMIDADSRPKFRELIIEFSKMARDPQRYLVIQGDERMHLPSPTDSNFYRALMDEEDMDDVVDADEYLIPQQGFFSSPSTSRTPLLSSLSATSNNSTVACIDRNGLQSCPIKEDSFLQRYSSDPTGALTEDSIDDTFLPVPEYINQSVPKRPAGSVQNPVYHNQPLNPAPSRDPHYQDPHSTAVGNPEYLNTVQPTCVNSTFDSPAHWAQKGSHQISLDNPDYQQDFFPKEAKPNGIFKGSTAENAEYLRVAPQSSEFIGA

[18] = biological target: Follistatin-related protein 3 (Homo sapiens) (UniProt O95633); assay: FSTL3 binders on small-molecule microarrays, primary screen, biochemical, small-molecule microarray, 635 nm fluorescence (AID 1105); conditions: FSTL3 binding, higher = more signal;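 also: score merges emission near 667 nm and signal to noise per printed spot across three slides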
Chain of Follistatin-related protein 3 (Homo sapiens) (O95633 whole entry, looked up): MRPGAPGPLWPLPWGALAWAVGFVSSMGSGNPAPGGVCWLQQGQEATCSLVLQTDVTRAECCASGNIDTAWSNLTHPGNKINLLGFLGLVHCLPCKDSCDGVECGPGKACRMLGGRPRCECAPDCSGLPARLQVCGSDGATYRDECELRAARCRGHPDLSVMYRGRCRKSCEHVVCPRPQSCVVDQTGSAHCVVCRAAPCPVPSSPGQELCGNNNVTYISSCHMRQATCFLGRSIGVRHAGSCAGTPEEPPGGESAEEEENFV

[19] = biological target: Dickkopf-related protein 1 (Homo sapiens) (UniProt O94907); assay: DKK1 binders on small-molecule microarrays, primary screen, biochemical, small-molecule microarray, 635 nm fluorescence scan (AID 1106); conditions: DKK1 binding, higher = more signal;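 also: score merges emission near 667 nm with signal to noise over three replicate slides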
Chain of Dickkopf-related protein 1 (Homo sapiens) (O94907 whole entry, looked up): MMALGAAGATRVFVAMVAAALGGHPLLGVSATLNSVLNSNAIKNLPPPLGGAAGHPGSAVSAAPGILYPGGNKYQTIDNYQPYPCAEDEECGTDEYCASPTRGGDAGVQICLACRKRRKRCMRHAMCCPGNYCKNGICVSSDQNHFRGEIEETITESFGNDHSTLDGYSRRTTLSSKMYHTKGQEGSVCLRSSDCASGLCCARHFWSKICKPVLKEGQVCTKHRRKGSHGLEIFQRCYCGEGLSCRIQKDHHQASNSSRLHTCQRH

[20] = tested on: Inhibin beta A chain (activin A); assay: INHBA (activin A) binders on microarrays, primary screen, biochemical, small-molecule microarray, 635 nm fluorescence scan (AID 1107); conditions: small-molecule microarray binding, higher = more signal;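 also: mouse activin A protein probed at 4.33 µg/mL on printed slides; score merges bound-protein fluorescence near 667 nm with spot signal-to-noise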

Structure (SMILES) | composite z-score [1] | z-score [2] | z-score [3] | z-score [4] | composite z-score [5] | z-score [6] | composite z-score [7] | composite z-score [8] | composite z-score [9] | composite z-score [10] | composite z-score [11] | composite z-score [12] | composite z-score [13] | z-score [14] | composite z-score [15] | composite z-score [16] | composite z-score [17] | composite z-score [18] | composite z-score [19] | composite z-score [20]
CCOC(=O)C[C@H]1[C@H](OC(=O)c2ccccc2-c2ccccc2)[C@@H](NC(=O)C2CCCCC2)c2cc(OCCCO)ccc2N1C(=O)c1ccccc1 | 0.884 | 1.2 (inactive) | 0.543 (inactive) | 1 (inactive) | 0.928 | 2.19 (inactive) | -0.0498 | 0.203 | 0.352 | 0.232 | 0.253 | -0.116 | -0.489 | -1.02 (inactive) | 1.43 | 0.524 | 0.797 | 0.437 | 0.436 | 0.16
C=CC[C@]1(C(N)=O)N=C(c2ccc(OCCCO)cc2)O[C@H]1c1ccccc1CN=[N+]=[N-] | 1.1 | -1.36 (inactive) | -0.881 (inactive) | -0.655 (inactive) | 3.05 | 1.85 (inactive) | 0.0565 | 0.126 | -0.907 | 0.0183 | 0.255 | 0.683 | 1.24 | -0.783 (inactive) | 0.0555 | 0.518 | -1.03 | -0.325 | -0.632 | 1.46
C#CCNC(/C=C/c1ccccc1)CO (stereo not given) | 0.142 | 1.11 (inactive) | 0.64 (inactive) | 1.24 (inactive) | 0.0064 | -0.852 (inactive) | -0.0668 | 0.381 | 0.447 | -0.135 | 0.0921 | -0.234 | -0.565 | 0.00978 (inactive) | 0.311 | 0.149 | 0.553 | 0.326 | 0.545 | 0.394
CCCN1C(=O)[C@@]2(CCS(=O)(=O)c3ccccc3)N=C(c3ccc(OCCCO)cc3)O[C@H]2c2ccccc21 | 1.53 | 0.817 (inactive) | 0.69 (inactive) | 4.5 (inactive) | 2.8 | 0.341 (inactive) | 0.0686 | 1.03 | 1.09 | -0.0118 | 0.915 | 0.164 | 0.827 | 0.597 (inactive) | 0.736 | 1.31 | 0.279 | 0.998 | 0.503 | 0.96
CO[C@H]1O[C@H](CO)[C@@H](OC(=O)CCc2ccccc2)[C@@H]2OC(=O)[C@H](Cc3cccc(Br)c3)C/C=C/C[C@@H](Cc3cccc(Br)c3)C(=O)O[C@@H]12 | 0.922 | -4.85 (inactive) | -4.06 (inactive) | 3.62 (inactive) | 0.8 | 2.82 (inactive) | -0.134 | -0.6 | -0.791 | -0.186 | 1.6 | 0.385 | 0.874 | -2.19 (inactive) | -0.487 | -0.78 | -1.49 | -0.753 | -0.402 | 0.951
COc1ccc(C(O)C2C=CC3C(=O)N(C)C(=O)C3N2N2CCCCC2)cc1OCc1ccccc1 (stereo not given) | 0.922 | 0.371 (inactive) | -0.0814 (inactive) | 1.01 (inactive) | 2.73 | -1.23 (inactive) | 0.491 | -0.171 | 1.12 | 0.0787 | 0.774 | 1.1 | 0.851 | 0.379 (inactive) | 0.26 | 0.636 | -0.001 | 0.371 | -0.622 | 0.986
O=C1OCCC=C[C@H]2OC34C=CCN(Cc5ccccc5)C(=O)[C@H]3N(CCO)C(=O)[C@@H]4C12 (stereo not given in full) | -1.05 | -2.04 (inactive) | -4.14 (inactive) | -1.5 (inactive) | -0.89 | 2.71 (inactive) | -0.172 | -0.526 | -0.634 | -0.304 | -0.37 | -0.273 | 0.0184 | -2.82 (inactive) | -0.835 | -0.958 | -0.844 | -0.376 | -0.46 | 1.02
COc1ccc([C@H]2C[C@H]3C(Br)=C[C@]2(OC)C(=O)[C@]32CO2)cc1 | -0.378 | -0.714 (inactive) | -3.14 (inactive) | -0.577 (inactive) | -0.288 | -0.987 (inactive) | -0.159 | 0.145 | 0.372 | -0.151 | 0.488 | -0.0499 | 0.348 | 1.49 (inactive) | 1.05 | 0.083 | -0.0387 | -0.0092 | 0.239 | 0.504
CC[C@@H]1C=C(C(=O)O)[C@H](c2ccccc2)N1S(=O)(=O)c1ccc([N+](=O)[O-])cc1 | 0.372 | 0.308 (inactive) | -0.434 (inactive) | 0.632 (inactive) | 3.38 | -1.86 (inactive) | 0.0634 | -0.297 | 0.481 | 0.0276 | 0.956 | -0.255 | 0.887 | -0.812 (inactive) | 0.0734 | 1.16 | -0.314 | 0.0657 | -0.538 | 0.781
C=C(CCCC)/C(=C/C[C@@H](OC(=O)c1ccncc1)c1ccc(CO)o1)c1cnc2ccccc2c1 | 1.54 | 0.396 (inactive) | -2.43 (inactive) | 0.322 (inactive) | 2.54 | 1.25 (inactive) | 0.0561 | 1.64 | 1.02 | 0.0071 | 0.201 | 0.144 | -0.524 | 0.0419 (inactive) | 1.48 | 1.32 | 1.36 | 1.62 | 1.53 | 1.82
